Assay outcomes from PubChem BioAssay.
SMN2 splice enh: SMN2 splice variant enhancement. HEK293 SMN2-luciferase splicing reporter, luminescence, 30-36 h. Potency, µM (titrated, usually from 46.1 µM), for the others: at the highest dose activity change, positive = activation, usual class: activators. actives 2.8% (n = 210,000). AID 1458; also: % of control where 0% means no effect; nearly all actives have a fitted effect of over 55% in size
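HEK293 cells carry an SMN2 minigene-luciferase reporter in which exon 7 inclusion puts luciferase in frame. Cells were seeded at 2000 cells/well, attached for 10-12 hours, then exposed to compounds for 30-36 hours at 37C before ONE-Glo luminescence.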
KinaseGlo FLuc: counter-screen: inhibitors of Kinase-Glo firefly luciferase. actives 0.28% (n = 200,000). AID 1379. Kinase-Glo luciferase, ATP luminescence, 8 min. Potency, µM (highest dose often 38.3 µM), for the others: at the top dose activity change, negative = inhibition, most hits filed as inhibitors; also: % is scaled to controls: 0 for no effect and ±100 for the full control effect; nearly all actives have a fitted effect of over 60% in size
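Light output from Kinase-Glo luciferase with luciferin and 10 uM ATP in 50 mM imidazole pH 7.2, KCl, MgCl2, Tween 20, BSA; compound pin-delivered, 8-min ambient incubation, then luminescence read.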
ELG1 genotox: inducers of genotoxicity in HEK293T ELG1-luciferase cells; HEK293T ELG1-luciferase reporter, luminescence, 16 h; Potency, µM (doses to about 46 µM), inactives show top-dose activity change, positive = activation, hits mostly activators; actives 1.3% (n = 330,000); also: % of control where 0% means no effect; nearly all actives have a fitted effect of over 60% in size
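HEK293T cells expressing luciferase-tagged ELG1 were treated with compound or DMSO for 16 hr at 37°C. Luciferase activity was then read after 30 min with ONE-Glo at room temperature; rising signal flags genetic stress.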
Rab9 promoter act: activates the Rab9 promoter; actives 2.8% (n = 320,000); Huh7 Rab9 promoter-luciferase reporter, luminescence, 24 h; AID 485297; Potency, µM (titrated, usually from 9.22 µM), without a hit: top-dose activation, negative = inhibition, hits mostly activators; also: % of control where 0% means no effect; nearly all actives have a fitted effect of over 60% in size
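Promoter activation is measured as luciferase luminescence in Huh7 cells stably transfected with a Rab9 promoter–luciferase construct, following 24 h compound exposure at 37 °C and 10 min reagent incubation at ambient temperature.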
FLuc counter: inhibits or activates purified firefly luciferase, miR-21 counter-screen. purified FLuc, Km substrates, luminescence inhibition. Potency, µM (titrated, usually from 57.5 µM), for the others: at the top dose activity change, negative = inhibition, most hits filed as inhibitors. actives 6.9% (n = 360,000). AID 588342;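 also: plate controls were vehicle for no effect and reference inhibitor for full effect; nearly all actives have a fitted effect of over 55% in size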
Target sequence (P08659 whole entry, looked up): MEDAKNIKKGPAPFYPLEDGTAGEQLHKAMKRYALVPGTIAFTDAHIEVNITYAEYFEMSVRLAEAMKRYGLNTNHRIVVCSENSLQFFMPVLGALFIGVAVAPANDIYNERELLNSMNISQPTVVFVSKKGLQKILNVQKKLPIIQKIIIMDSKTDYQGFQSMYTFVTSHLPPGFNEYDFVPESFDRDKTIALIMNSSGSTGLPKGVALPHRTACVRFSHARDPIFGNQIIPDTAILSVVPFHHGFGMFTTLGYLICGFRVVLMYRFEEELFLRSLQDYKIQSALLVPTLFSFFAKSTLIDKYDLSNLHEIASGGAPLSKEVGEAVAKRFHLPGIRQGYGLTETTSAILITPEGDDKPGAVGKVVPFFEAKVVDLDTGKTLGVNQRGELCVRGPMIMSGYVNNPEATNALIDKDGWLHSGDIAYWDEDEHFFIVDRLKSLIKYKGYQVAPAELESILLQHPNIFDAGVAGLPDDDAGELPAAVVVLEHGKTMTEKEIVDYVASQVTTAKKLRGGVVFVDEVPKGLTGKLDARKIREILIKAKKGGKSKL
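Biochemical qHTS of compounds, final roughly 60 µM downward over six points, against 10 nM purified firefly luciferase using Km concentrations of substrates (10 uM D-luciferin, 10 uM ATP) in Tris acetate pH 7.5 buffer; luminescence output.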
NPC1 prom act: activates the NPC1 promoter; actives 2.4% (n = 320,000); AID 485313; Huh7 NPC1 promoter luciferase reporter, 24 h; Potency, µM (titrated, usually from 9.22 µM), for inactives: at the top dose activation, most hits filed as activators; also: % of control where 0% means no effect; nearly all actives have a fitted effect of over 60% in size
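NPC1 promoter–luciferase Huh7 cells; 24 h compound; luminescence.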
* marks the source's active call; other numbers are inactive results; [ ] = remark or other dose. Sampled rows, rich in hits. Any-hit rate of the full collection: about 7.3%. Calls follow the shape of the dose curve; as a rule, active = well fitted curve in the direction sought with a large enough effect; inconclusive = small, poorly fitted or top-dose-only effect, or another doubt; inactive = no such curve, though single readings can be large; an effect the other way counts as inactive or inconclusive. Potency is read from the fitted curve at half-maximal effect.

CCc1ccc(Nc2cnn(-c3nc4ccccc4s3)c(=O)c2Cl)cc1 was read as SMN2 splice enh inconclusive, KinaseGlo FLuc 1%, ELG1 genotox 6%, Rab9 promoter act inconclusive, FLuc counter 12µM* and NPC1 prom act 21%.
Screening O=C(N/N=C/C(Cl)=C/c1ccccc1)c1ccncc1 returned SMN2 splice enh 9%, KinaseGlo FLuc -2%, ELG1 genotox 4%, Rab9 promoter act 11%, FLuc counter 17µM* and NPC1 prom act -2%.
`Cc1c(C(=O)OC2CCCCC2)[nH]c2c1C(=O)CC(c1ccc(C(C)(C)C)cc1)C2` (stereo not given) gave SMN2 splice enh 15% and FLuc counter 7%.
For O=C(NCSc1ccccc1)c1ccccc1 the results were ELG1 genotox inconclusive, Rab9 promoter act 1.4µM*, FLuc counter 11µM* and NPC1 prom act 2.5µM*.
`Cn1c(SCC(=O)Nc2ccc(N3CCOCC3)cc2)nnc1-c1ccccc1F` gave ELG1 genotox 8%, Rab9 promoter act 12%, FLuc counter 17µM* and NPC1 prom act 7%.
For Cn1cc(CNC(=O)c2cc(-c3ccccc3)nc3ccc(Br)cc23)cn1 the results were SMN2 splice enh 19%, KinaseGlo FLuc 0%, ELG1 genotox -2%, Rab9 promoter act 2%, FLuc counter 5.4µM* and NPC1 prom act 0%.
For C=CCOC(=O)C(=O)/C=C/c1ccc2c(c1)Cc1ccccc1-2 the results were ELG1 genotox 7%, Rab9 promoter act 2%, FLuc counter 11µM* and NPC1 prom act -1%.
CN(C)c1ccc(C(=O)N=c2sccn2C)cc1[N+](=O)[O-] was read as ELG1 genotox 9.2µM*, Rab9 promoter act 3.2µM*, FLuc counter 9.5µM* and NPC1 prom act 2.2µM*.
Screening Cc1ccc(OCC(=O)Nc2ccc(OCc3cc(=O)n4cccc(C)c4n3)cc2)cc1C returned FLuc counter -2%.
For CCSc1nnc(NC(=O)c2cc(C)oc2C)s1 the results were SMN2 splice enh 11µM*, KinaseGlo FLuc -5%, ELG1 genotox 7.3µM*, Rab9 promoter act inconclusive, FLuc counter 17µM* and NPC1 prom act inconclusive.
CCN1Cc2cccc(C(=O)Nc3ccc(F)cc3)c2C1=O was read as SMN2 splice enh -5% and FLuc counter -7%.
Screening CCN(CC)C(=O)CSc1nc(-c2ccc(C)cc2)nc2c1Cc1c(CO)cnc(C)c1O2 returned FLuc counter -8%.
COC(=O)c1ccc2c(=O)n(CC3CCCO3)c(SCC(=O)Nc3ccccc3OC)nc2c1 (stereo not given) was read as SMN2 splice enh 6%, KinaseGlo FLuc 3%, ELG1 genotox 0%, Rab9 promoter act -4%, FLuc counter 6.7µM* and NPC1 prom act 4%.
Cc1cccc(NC(=O)CSc2ncc(-c3ccc(Br)cc3)[nH]2)c1 was read as SMN2 splice enh -62% and FLuc counter -4%.
Screening CCOC(=O)c1c(C)oc2cc(Cl)c(O)c(CN(C)C)c12 returned ELG1 genotox inconclusive, Rab9 promoter act -7%, FLuc counter 15µM* and NPC1 prom act 2%.
`c1ccc(-c2ccc3[nH]ccc3c2)cc1` gave ELG1 genotox inconclusive, Rab9 promoter act -2%, FLuc counter inconclusive and NPC1 prom act inconclusive.
For CCCCOc1ccc(C(=O)N/C(=C/C=C/c2ccccc2)C(=O)NC)cc1 the results were SMN2 splice enh -3%, KinaseGlo FLuc 2%, ELG1 genotox 2%, Rab9 promoter act 0%, FLuc counter 17µM* and NPC1 prom act 1%.
`O=C(Nc1cccnc1)c1ccc(F)cc1` gave SMN2 splice enh 6%, KinaseGlo FLuc -2%, ELG1 genotox 1%, Rab9 promoter act -1%, FLuc counter -9% and NPC1 prom act -2%.
Screening Cc1nc2ccccn2c1C(=O)N/N=C/c1ccccc1 returned ELG1 genotox 1%, Rab9 promoter act -4%, FLuc counter -11% and NPC1 prom act -2%.
Screening O=C(CCCN1C(=O)S/C(=C\C=C\c2ccccc2)C1=O)Nc1ccc(C(=O)O)cc1 returned ELG1 genotox 22%, Rab9 promoter act inconclusive, FLuc counter 21µM* and NPC1 prom act inconclusive.
O=c1c2ccccc2nc2c3ccccc3cnn12 was read as SMN2 splice enh inconclusive, KinaseGlo FLuc -8%, ELG1 genotox inconclusive, Rab9 promoter act 2.2µM*, FLuc counter inconclusive and NPC1 prom act inconclusive.
Screening CN(C)c1ccc(C(=C2C=CC(=[N+](C)C)C=C2)c2c(O)c(S(=O)(=O)O)cc3cc(S(=O)(=O)O)ccc23)cc1 returned SMN2 splice enh -43%[9.22 µM] and KinaseGlo FLuc inconclusive.
O=C(O)c1ccc(CSc2nc3ccccc3[nH]2)cc1 was read as ELG1 genotox 8%, Rab9 promoter act 0%, FLuc counter 17µM* and NPC1 prom act 2%.
`CC(C)c1ccc(/C=C2\CC/C(=C\C=N\N(C)C)C2=O)cc1` gave SMN2 splice enh 13µM*, KinaseGlo FLuc -3%, ELG1 genotox 3.3µM*, Rab9 promoter act inconclusive, FLuc counter 2.4µM* and NPC1 prom act inconclusive.
CCCCn1cc(S(=O)(=O)c2ccc(OC)cc2)c(=O)c2cc(CC)ccc21 was read as SMN2 splice enh -1% and FLuc counter 3%.
`CC(=O)Nc1nc(COc2ccc3ccccc3c2)cs1` gave SMN2 splice enh 4%, KinaseGlo FLuc -3%, ELG1 genotox inconclusive, Rab9 promoter act 6.3µM*, FLuc counter 12µM* and NPC1 prom act 2.8µM*.
`NC(=[SH+])N=N/C=C1/C=CC=CN1.O=S(=O)(O)O.[Fe]` gave SMN2 splice enh 1%[9.22 µM] and KinaseGlo FLuc 0%[7.66 µM].
For O=C(c1cccc(F)c1)N1CCC2(CCN(Cc3cc(C(F)(F)F)cc(C(F)(F)F)c3)CC2)CC1 the results were SMN2 splice enh -16% and KinaseGlo FLuc 0%.
Screening Cc1ccccc1-c1nc2cc(Cl)ccc2o1 returned ELG1 genotox inconclusive, Rab9 promoter act inconclusive, FLuc counter 2.1µM* and NPC1 prom act inconclusive.
COc1ccc(C(=O)c2cn(CC(=O)Nc3ccc4c(c3)OCCO4)c3ccc(OC)cc3c2=O)cc1 was read as SMN2 splice enh -15% and FLuc counter -16%.
`O=C(O)c1cc(S(=O)(=O)Nc2cccc(Cl)c2)ccc1O` gave KinaseGlo FLuc 0%.
For NC(=O)c1ccccc1OCc1nc2ccccc2s1 the results were ELG1 genotox inconclusive, Rab9 promoter act inconclusive, FLuc counter 3µM* and NPC1 prom act inconclusive.
CCOc1cc(C(=O)NC(=S)Nc2nc(C)cc(C)n2)cc(OCC)c1OCC was read as ELG1 genotox -2%, Rab9 promoter act -3%, FLuc counter 3% and NPC1 prom act -12%.
